Assay results published in the supplement of paper PMC3334620.
Whole data set: some 33,000 sequences, median “E-score (-0.5 to 0.5)” near -0.015, cut for the highest 2% near 0.3. The sample as a whole holds a higher share of the highest values than the screen did.

Each sequence was assayed against T1, Abf1 (UniProt P14164) (assay: PBM E-score (8-mer binding enrichment) (E-score (-0.5 to 0.5)); higher = stronger / more preferred TF binding). Conditions: protein concentration: 200 nM; construct: GST-full length.
T1 sequence: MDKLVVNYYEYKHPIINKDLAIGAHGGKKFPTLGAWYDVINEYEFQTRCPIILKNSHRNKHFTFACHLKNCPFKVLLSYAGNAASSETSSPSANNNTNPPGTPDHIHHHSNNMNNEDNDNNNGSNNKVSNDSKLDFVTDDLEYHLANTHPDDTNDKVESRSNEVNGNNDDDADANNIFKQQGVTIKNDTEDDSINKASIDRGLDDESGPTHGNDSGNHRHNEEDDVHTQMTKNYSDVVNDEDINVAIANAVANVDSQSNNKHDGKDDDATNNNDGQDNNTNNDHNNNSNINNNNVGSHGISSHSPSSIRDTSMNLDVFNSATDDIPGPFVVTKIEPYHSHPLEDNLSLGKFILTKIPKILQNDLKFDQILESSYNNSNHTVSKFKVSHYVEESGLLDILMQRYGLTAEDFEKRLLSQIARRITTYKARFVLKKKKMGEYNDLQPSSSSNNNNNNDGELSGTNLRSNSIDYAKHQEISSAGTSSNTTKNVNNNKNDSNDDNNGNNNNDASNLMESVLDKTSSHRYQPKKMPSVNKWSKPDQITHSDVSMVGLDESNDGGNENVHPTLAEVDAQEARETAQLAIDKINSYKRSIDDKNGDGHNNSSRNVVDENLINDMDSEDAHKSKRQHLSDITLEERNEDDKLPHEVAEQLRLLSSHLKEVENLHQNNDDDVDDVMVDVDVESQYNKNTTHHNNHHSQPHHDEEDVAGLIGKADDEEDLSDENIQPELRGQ
Procedure, shortened: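 PURExpress in vitro transcription/translation supplied GST-tagged yeast transcription factors, either full-length or DNA-binding domain. Applied at about 100-200 nM to universal all-10-mer Agilent arrays double-stranded by primer extension, the bound protein was detected with fluorescent anti-GST. E-scores, modified Wilcoxon-Mann-Whitney statistics, were given by the Universal PBM Analysis Suite to ungapped eight-base words pooled with their reverse complements after masliner normalisation.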

Sequence	PBM E-score
AACGGCGA	0.327
AGCATCAC	-0.0618
ACACGATC	0.25
TACTAATA	0.0826
AGTAGAGC	-0.168
CCGTCGCA	0.282
ATATCACG	0.401
ACGGTATC	0.182
CATACGAC	0.333
ACCTAATC	0.111
GGGGAATA	-0.112
ACGGGTCC	0.142
AATGACGA	0.36
CATTCGCC	0.0362
TCGTGTAA	0.343
ATGGCGAG	0.0386
CCACCAGC	0.0706
AGTGTCAC	0.174
CGCACGAC	0.242
ATACGGCC	0.208
GCGATAAC	0.158
CCATTTCC	-0.0246
CCCGTATA	0.289
AGACAAGC	-0.0992
AAGTGGCT	-0.149

Sequence	PBM E-score
CTTGATCA	0.183
GTGCCTTA	0.0147
GGCCGGCA	-0.157
GCACTATA	0.017
CCGCCGTC	0.334
AGCAGGCA	-0.114
CGACCTCA	0.00561
CACGTGCA	0.139
ATGATGAA	0.306
CCGTACGA	0.451
CAGTAATA	0.304
AACTAGAG	-0.159
AACAGCCC	-0.373
CTGTGATC	0.0861
GGGACATA	-0.00523
TCGTACAA	0.402
CCTGATGA	0.139
GGAAGGAC	0.0147
ACGTATGA	0.332
AATTAATT	0.00666
AGGACGAA	0.147
TCGTGACA	0.354
CTATATCA	0.267
CGTTGATC	0.247
CTACAAAA	0.139

Sequence	PBM E-score
ACGGCGCC	0.184
AATGATCG	0.232
ATGTGAAG	0.164
GACGCCGA	0.0176
TAGTGATA	0.433
AGCCGGTA	-0.013
GGGCTACC	-0.186
GCGAGAAC	-0.095
ATTATTTA	0.254
AATAGTAC	0.132
ATATCATC	0.408
CGTATAAA	0.417
ATGCTAAA	0.0969
AATATCGT	0.398
CGACGAAG	0.357
AGTTTATC	0.173
AGACGTTG	0.109
GATATACA	0.111
CATGCGGC	-0.229
GGATGAGA	-0.0398
CCGGGTTC	-0.167
GGGTCTAA	-0.112
ACCGTATG	0.27
GACGAATA	0.232
AACCAGAA	0.0884

Sequence	PBM E-score
CAATGAGA	-0.0863
CGGGCACC	-0.0646
CTGGCGGA	-0.122
AGGATCAT	0.0179
CGAGGTGA	0.129
ACAAAGTC	0.0656
AAGATCGT	0.332
CTGATACA	0.0567
GGCGTGCA	-0.0867
AGGTTAAG	-0.128
GAGGTATC	0.047
ATGATGCC	0.0807
ATGATTTA	0.296
TAGTGTGA	0.137
AGATGATA	0.364
CATAAGGC	0.16
ATGACAAA	0.338
ATTATTAG	0.164
AATGATTA	0.273
GATCACCA	0.308
AATAGTGG	0.0153
AGGTGTCA	-0.0121
ATGACACC	0.187
AGGTAATG	0.0091
AATCACGA	0.309

Sequence	PBM E-score
CTTGATAA	0.138
CTCGTCAG	0.182
ATGATTGA	0.346
ATGATGCA	0.309
CAGAAACA	-0.0715
GCGCTGTA	-0.132
CGTGTAAA	0.314
AACTTAGC	0.0723
GATAAATA	0.257
TGGTGACA	0.357
TATGCACA	0.018
CACTAGCC	0.144
ATATACCA	0.173
CCGATACG	0.121
GAACTTAC	0.0577
CTGTCATC	0.108
AAGTGACT	0.328
GATCGTAC	0.151
ACTTGTCT	-0.0797
CGTCACTA	0.374
CCGAACCA	-0.231
ACATGTCA	0.221
ACCCCCGT	-0.0911
ACTTCAAG	0.0326
GATACGGC	0.199

Sequence	PBM E-score
CGTGATAA	0.408
CCGACAGA	-0.00185
AACGGCTA	0.193
AAAACGAA	0.167
ATCATGAG	0.238
ACATTGGG	-0.0776
TAAGGAAA	-0.0606
TACGTTAA	0.132
CCGAGGTC	-0.0891
TAAGATGA	0.182
AAGATAAT	0.0926
ATATGTCA	0.289
CATGACGG	0.0231
GATCGGGC	-0.195
AGTGATGA	0.366
ACCCGGGT	-0.155
CGGGATGA	0.0791
GTTCCGGA	-0.0188
AAACTTCT	0.211
CACTTCGA	0.223
CACGATCA	0.272
ATGCAGCG	-0.174
AGTACGAA	0.368
GGGATCAC	-0.0214
CGAGCGGC	-4e-05

Sequence	PBM E-score
ACGATACT	0.285
CGGCAGAG	-0.193
CTAACGAC	0.263
GCCACTAA	-0.149
CGCGATTA	0.0309
TCTCGAGA	0.302
ATATCGCG	0.382
CATGTACG	0.319
ACATCACT	0.415
ACACGATA	0.295
AGTTGTGC	-0.108
CAGTAATC	-0.00799
ACGATCGC	0.265
TCGTCGCA	0.322
GCAGACCC	-0.286
AACTGCTG	-0.0316
AATCATCT	0.184
CCCTCGGA	0.00175
CCCATTTA	-0.0213
GACGTAGA	0.0745
ACTTAGGC	-0.111
ATAATCCG	-0.0846
CGACGGTA	0.322
AAAATGAA	0.056
CGTATATA	0.357

Sequence	PBM E-score
CTGACGAC	0.228
TGTCGTAA	0.103
CTAAATTA	0.0644
GACGATGC	0.231
ACTTATCC	0.11
AGGGACCG	-0.0817
CCTGACAG	-0.0556
CGTAATAC	0.303
GCTGATCA	0.139
CTTTCGTC	0.191
ATACGGTC	0.26
CACCTCGC	-0.0945
CCTTTTAA	0.0637
CAGGCACC	-0.178
GATCCTAA	0.0497
ATTAGTGC	0.148
AAGTACGA	0.151
GTCCCAAC	0.0207
GGTACGAC	0.185
AAGTGATC	0.41
ACATCATA	0.169
CCGTTTAA	0.266
AGAAACCT	-0.237
CGCATATC	0.239
ATCGTACG	0.394

Sequence	PBM E-score
CTGACACC	-0.0573
AAGGACCG	-0.16
CTTCGTAA	0.161
CATTCGCA	-0.1
CCTCCAGC	-0.322
GACGACGC	0.3
CTATCACA	0.199
AGTGACAG	0.292
AATGACGT	0.125
GATCACCC	0.261
AATGATCC	0.0166
ATAAATTA	0.362
CAGTACCC	-0.0706
CTGACATA	0.0493
CGAGTGAG	-0.011
ATCATCGA	0.175
TATATTAA	0.167
AGATAAGA	0.194
TACGGCGA	0.313
CGGGGAGC	-0.00752
CGATGACA	0.319
GGTATATA	0.161
GCTATCAC	0.211
GCACGCAC	0.0219
AGATCACC	0.311

Sequence	PBM E-score
CTGACAGA	0.0348
CGTCACGC	0.145
TAGCGAAA	-0.00307
ATCTCGCG	0.206
AATCATAT	0.191
AATGATAA	0.408
ACGCACGT	0.105
CACTTTTC	0.192
CGGAAGAG	-0.212
ATAATCAA	0.0595
CGTGATGC	0.0552
ACACTACA	0.169
TCCGTGCA	0.312
TTTGCAAA	0.0778
AGTAGTTG	0.067
CAACTGGA	-0.182
ACCGTACT	0.286
TAAGATCA	0.314
CTGATCAC	0.294
GTCACTTA	0.355
ATATCAAA	0.0352
AAGTGTTC	-0.0135
AAGTCACG	0.268
GCCAGCAC	-0.0263
CGATATAA	0.203

Sequence	PBM E-score
ACGTACTA	0.188
GTCGCGAC	0.32
AAGCTCTC	-0.125
AGACGGGG	0.0661
AAGACGAG	-0.0454
TGTAACAA	0.0346
GAGTGAAC	-0.115
ACGCGGAT	-0.024
GGGTGAGA	-0.136
ACGTGATA	0.318
CTACCTTC	0.0107
GCCCTCTA	-0.224
CACGCTCC	-0.00778
TATGACCA	-0.0211
CCGCACGG	0.0967
GGTGATTA	0.242
TCGTCTAA	0.298
AATCGTGG	0.125
AGATATCC	0.232
GTAAGCAA	0.0905
TAGGCCGA	-0.106
GACCCTAA	0.012
CCAGTGAG	-0.251
GGTATTTA	0.0301
GCACGACC	0.0772

Sequence	PBM E-score
ACCACTCG	0.187
CATCGTCA	0.297
AAATATGA	0.0696
ACGCAGTC	-0.224
TCCGGCGA	0.069
GACTGAAA	-0.037
CAGTACAA	0.0284
AAACTCAA	0.0218
GGACATCA	0.215
GATATAAA	0.22
ATAATAGC	0.0936
CTTAGCGA	0.0369
GGGCCGTA	0.244
ATCACTGG	0.332
ACATCATG	0.24
ACTTACGC	-0.0756
ATAATCAG	0.0922
AACGATAC	0.32
TCAACGCA	-0.00848
CTTCTTTA	0.12
TATTAATA	0.00602
AACGACGT	0.19
CGTTTATC	0.297
CATGTACA	-0.0299
CCTAAACA	-0.224

Sequence	PBM E-score
AGCCGTAA	0.193
CGTACACG	0.245
AAGATGAG	0.00927
CGACTATA	0.129
ACGAAAAA	0.216
CTAAGTGA	0.327
AGGACCCC	-0.0335
CTGACTAA	0.0088
AATTTCGT	0.36
ATGCACGA	0.362
AGTACAAG	0.0462
GTGATATA	0.395
ACGAGCAT	0.00886
ATTCGTAG	0.191
GCGATATA	0.368
GAGAATAA	0.034
AAATGACC	0.215
AACCGGTC	-0.154
AGTGACTC	0.149
CCAGGATA	0.126
AACCGTCT	-0.0069
AATATATC	0.139
ATAACCCA	-0.0314
CAGGCTGA	-0.188
CCGAGTTA	0.0322

Sequence	PBM E-score
CGACGATC	0.298
CTGGATGA	0.0651
CCGTACGG	0.29
ATCAGGGA	-0.0561
AGTATGAA	0.135
AACGATAA	0.294
TAGAAGCA	-0.0239
GTCATCAA	0.31
CGACCCTC	-0.152
ACATACGT	0.033
ATCATGAA	0.121
CTCGTTTA	0.0984
ACGACTCG	0.144
CTACATAA	-0.118
GATGATGA	0.223
GGTATGAC	-0.0891
CCGTGCGA	0.354
CCCTCTAA	-0.23
ATGATATG	0.367
